Assay outcomes as filed in PubChem BioAssay.
CCHF vOTU inh = CCHFV vOTU protease inhibition; Pep-AMC fluorescence; inhibition, % at 11.5 µM; 0.55% of 370,000 active; in the data active means inhibition above about 30%
Anthrax LF inh2 = blocks Bacillus anthracis lethal factor protease | P15917 | multiplex microsphere protease cleavage assay, LF | inhibition, % at 10 µM | 0.12% of 360,000 active | AID 588501
Target sequence (P15917 whole entry, looked up): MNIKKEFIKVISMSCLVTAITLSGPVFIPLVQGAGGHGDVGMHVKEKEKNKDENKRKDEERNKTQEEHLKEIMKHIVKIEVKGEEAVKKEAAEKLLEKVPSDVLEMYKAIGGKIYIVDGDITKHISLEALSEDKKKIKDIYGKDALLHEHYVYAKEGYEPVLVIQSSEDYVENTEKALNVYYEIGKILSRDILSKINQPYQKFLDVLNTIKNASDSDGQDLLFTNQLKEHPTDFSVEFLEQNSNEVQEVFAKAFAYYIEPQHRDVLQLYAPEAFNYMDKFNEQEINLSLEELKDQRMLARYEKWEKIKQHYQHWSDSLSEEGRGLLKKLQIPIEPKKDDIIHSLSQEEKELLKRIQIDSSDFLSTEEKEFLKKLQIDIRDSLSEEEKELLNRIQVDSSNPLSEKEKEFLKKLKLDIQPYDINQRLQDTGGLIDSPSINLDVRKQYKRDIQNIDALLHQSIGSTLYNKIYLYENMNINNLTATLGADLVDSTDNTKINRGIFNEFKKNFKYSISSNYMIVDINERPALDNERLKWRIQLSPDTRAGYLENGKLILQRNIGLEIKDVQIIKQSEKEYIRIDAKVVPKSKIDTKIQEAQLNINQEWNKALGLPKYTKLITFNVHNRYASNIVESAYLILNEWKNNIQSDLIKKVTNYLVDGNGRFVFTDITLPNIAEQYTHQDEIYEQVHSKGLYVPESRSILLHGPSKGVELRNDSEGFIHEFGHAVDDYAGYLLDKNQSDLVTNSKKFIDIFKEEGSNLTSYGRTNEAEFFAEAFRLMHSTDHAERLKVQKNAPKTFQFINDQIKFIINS
BoNT A protease = inhibitors of Botulinum neurotoxin A light chain protease; multiplex microsphere protease substrate cleavage, flow cytometry; inhibition, % at 10 µM; 0.17% of 360,000 active
Bead autofluor = counter-screen for toxin protease inhibitors: compound fluorescence; AID 624483; 3.1% of 360,000 active; compound autofluorescence counterscreen, microsphere flow cytometry; hits give high values; fluorescence intensity (concentration not given with the values); in the data active means fluorescence intensity above about 16000; inconclusive means no clear call, values can overlap the other calls
3CLpro inhibitor = SARS-CoV 3CLpro protease inhibition. 0.14% of 290,000 active. inhibition, % at 6 µM. recombinant SARS-CoV 3CLpro, quenched FRET peptide cleavage. P0C6X7; in the data active means inhibition above about 12%
BoNT F protease = blocks Botulinum neurotoxin F light chain protease. Multiplex microsphere protease cleavage assay, flow cytometry. inhibition, % at 10 µM. 0.22% of 360,000 active. AID 588497; in the data active means inhibition above about 35%, passing the limit was not always enough; inconclusive means no clear call, values can overlap the other calls
Hits are given with their value; . = inactive; ? = inconclusive; / = no result shown. Hits are enriched below; roughly 3.9% of the tested compounds scored in any of these assays. Unless noted, no stated cut-off is given here; in the data, active means inhibition above about 30%; inconclusive means no clear call, values can overlap the other calls; inactive means below that.

SMILES	CCHF vOTU inh	Anthrax LF inh2	BoNT A protease	Bead autofluor	3CLpro inhibitor	BoNT F protease
C=CCc1cc(C=O)cc(OC)c1OCc1c(Cl)cccc1Cl	.	.	?	24171	.	.
Cc1nn(C)cc1NC(=O)C[C@H]1CC[C@H]2[C@@H](COc3ccc(NC(=O)Nc4ccccc4)cc3C(=O)N2C)O1	.	/	/	/	/	/
O=C(Cn1nnc(-c2ccc(N3CCOCC3)cc2)n1)c1cccc(F)c1	.	/	/	/	/	/
Cc1c(OCC(=O)OC(C)(C)C)ccc2c3c(c(=O)oc12)CCC3	.	.	.	.	.	.
CCOC(=O)CSc1cc(C)nc(NC(C)=O)n1	.	.	?	19697	.	.
O=C(Nc1ccc(C(F)(F)F)cc1)OC1CC2CC1[C@H]1CCCCN1C2 (some centres undefined)	.	/	/	/	/	/
CCc1ccccc1N1C(=O)CC(=O)NC1=O	.	.	.	.	.	.
CCOc1nc(-c2ccccc2Cl)ccc1C#N	.	.	.	20479	.	.
Cc1noc(C)c1C(=O)Nc1ccc(Cl)cc1C(F)(F)F	/	.	.	23519	.	.
CCOc1ccccc1C(=O)NC1CCN(Cc2nnnn2C2CCCC2)CC1	.	.	?	22337	.	.
CC(C)C[C@@H](NC(=O)OC(C)(C)C)C(=O)N1O[C@]23C=C[C@]14C[C@@H](O)CC[C@]4(C)C2CC[C@]1(C)[C@@H]([C@H](C)/C=C/[C@H](C)C(C)C)CC[C@H]13 (some centres undefined)	.	/	/	/	/	/
O=C(NC1(C(F)(F)F)NC(=O)N(Cc2ccco2)C1=O)c1cccs1 (centres undefined)	.	.	.	20774	.	.
COc1ccc(N2CCN(C(=O)CSc3ncccc3-c3nc4ccccc4[nH]3)CC2)cc1	/	.	.	20130	.	.
c1coc(-c2nc3ccccc3nc2-c2ccco2)c1	51	.	.	.	.	.
Cc1nnc(SCc2ccc3c(c2)OCO3)s1	.	.	.	21079	.	.
CN(C)c1ccc(/C=N/NC(=O)c2nnn(-c3nonc3N)c2COc2ccc(F)cc2)cc1	.	32	.	.	.	.
C#CCNC(=O)C[C@H]1C[C@@]2(C(=O)OC)C(=C[C@H](COCc3ccccc3)O[C@@H]2C)N(Cc2ccccc2)C1=O	.	/	/	/	/	/
Cc1ccccc1NC(=O)c1cccc2c1-c1ccccc1C2=O	.	/	/	/	/	/
O=C(CSc1ncccc1-c1nc2ccccc2[nH]1)NC1CC1	.	.	.	.	.	.
COc1ccc(C)cc1NC(=O)NC(C)c1ccncc1 (centres undefined)	.	.	.	.	.	.
C=CCn1c(CNC(=O)c2cccs2)nnc1SCC(=O)Nc1ccc(C(=O)O)cc1	.	.	?	19549	.	.
COc1ccc(NS(=O)(=O)c2c(C)cc(C)cc2C)cc1	.	.	.	.	.	.
O=c1c2ccccc2nnn1CSc1nnc(COc2ccc(Cl)cc2)n1Cc1ccco1	.	.	?	22380	.	.
CC(=O)NC(Cc1ccccc1)P(=O)(O)O (centres undefined)	.	/	/	/	/	/
CC(C)CN1C(=O)NC(NC(=O)c2cccs2)(C(F)(F)F)C1=O (centres undefined)	.	.	?	21985	.	.
SMILES	CCHF vOTU inh	Anthrax LF inh2	BoNT A protease	Bead autofluor	3CLpro inhibitor	BoNT F protease
Cc1ccc2nc(-c3ccc(NC(=O)c4ccco4)cc3)[nH]c2c1	/	.	.	.	.	.
Cn1c(NCCCN2CCOCC2)nc2c1c(=O)n(Cc1ccc(Cl)cc1Cl)c(=O)n2C	.	.	.	21423	.	.
C=CCN1C(=O)[C@@H](CC(=O)N2CCCCC2)[C@]2(C(=O)OCC)CCCCC/C=C/12	.	/	/	/	/	/
O=C(CSc1nc(=O)n(CCCN2CCOCC2)c2c1CCCC2)Nc1ccc(F)cc1F	.	/	/	/	/	/
COC(=O)C(C)N(C(=O)c1ccc(Cl)cc1)c1c(C)cccc1C (centres undefined)	.	.	.	21162	.	.
O=C(NCCCN1CCCCC1)c1ccc2c(c1)NC(=O)C(N1CCCCC1)S2 (centres undefined)	.	.	.	.	.	.
CC(=O)Oc1ccc2oc3c(c2c1)C(=O)CCC3	.	.	.	23365	.	.
Cc1ccc(-c2nc3s/c(=C\c4ccco4)c(=O)n3n2)cc1	.	.	.	.	.	.
CCN(c1ccc(NC(=O)COC(=O)c2cccs2)cc1)C(C)C	.	.	.	.	.	.
O=C(Nc1ccc(OC(F)(F)F)cc1)Nc1c(-c2ccc(C(F)(F)F)cc2)nc2ncccn12	.	/	/	/	/	/
Cc1ccc(OCC(C)CN2CCC(C(O)(c3ccccc3)c3ccccc3)CC2)cc1 (centres undefined)	.	/	/	/	/	/
CCCCCn1c(N)c(-c2nc3ccccc3s2)c2c([N+](=O)[O-])nn(CC)c(=O)c21	.	.	.	17846	.	.
O=C(NCc1cccs1)c1noc2c1CCCCC2	.	.	.	16908	.	.
Cn1c(NCc2cccs2)nc2ccccc21	.	.	.	.	.	.
CC(=O)Nc1ccc(S(=O)(=O)NCCc2ccc(F)cc2)cc1	.	.	.	19405	.	.
Clc1ccc(-c2nnc(Sc3nc4ccccc4o3)c3ccccc23)cc1	.	.	.	.	.	.
COC(=O)[C@]1(C#N)CC(=O)N(c2ccccc2)[C@@H]1c1ccccc1	.	/	/	/	/	/
CN1[C@@H](Cc2ccccc2)COc2cccc(F)c2S1(=O)=O	.	/	/	/	/	/
CCOC(=O)C1=C(C)C(c2ccccc2)NC(=S)N1 (centres undefined)	.	.	.	18384	.	.
O=C(c1ccccc1)c1ccc2nc(-c3ccco3)c(-c3ccco3)nc2c1	.	.	42	.	.	.
COc1cc2c(cc1OC)CN(CC(=O)Nc1ccc3c(c1)OC(F)(F)O3)CC2	.	.	?	24021	.	.
O=C(NC1CCCc2ccccc21)C1CCN(S(=O)(=O)N2CCCCCC2)CC1 (centres undefined)	.	.	.	21253	.	.
COC(=O)C1=C(C)NC(C)=C(C(=O)OC)C(N2C(=O)CCC2=O)C1 (centres undefined)	.	/	/	/	/	/
CCOC(=O)c1c(N)nn(C(=O)C(C)(C)C)c1-c1ccccc1	.	.	.	22970	.	.
COC(=O)c1cccc(NC(=O)/C(=C\c2ccco2)NC(=O)c2ccco2)c1	.	.	.	.	/	.
SMILES	CCHF vOTU inh	Anthrax LF inh2	BoNT A protease	Bead autofluor	3CLpro inhibitor	BoNT F protease
CS(=O)(=O)N(Cc1ccc(C(=O)Nc2ccccc2Sc2ccccc2)cc1)c1ccccc1	.	.	.	.	13	.
Cn1c(N)c(C(=O)CCc2ccccc2)c(=O)n(C)c1=O	.	/	/	/	/	/
C=CCn1c(SC)nc2sc3c(c2c1=O)CCc1ccccc1-3	.	.	.	.	.	.
COC(=O)c1ccccc1-c1ccc(/C=N/NC(N)=O)o1	.	/	/	/	.	/
CCOC(=O)c1sc(NC(=O)CSc2n[nH]c(-c3ccncc3)n2)c(C#N)c1C	.	/	/	/	.	/
COc1ccc(-n2c(COc3ccccc3)nnc2SCC(=O)Nc2ccc3c(c2)OCCO3)cc1	.	/	/	/	/	/
CC(C(=O)NCC1(c2ccccc2)CCCC1)N1CCOCC1 (centres undefined)	.	.	.	23756	.	.
